PubChem BioAssay AID1159580 (chemical genetic matrix, 2015)
The campaign covered roughly 5,500 compounds. About 2,000 (36%) were called active. Not shown: some 18% with an inconclusive outcome. Cut-off read from the data, not from the text of the source: active = normalized growth mostly below about 0.91 (no sharp cut-off); inconclusive = no clear call, values can overlap the other calls; inactive = mostly above about 0.92. This is one part of the list.

Assay: chemical genetic growth profiling, strain panel (AID 1159580);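 note: tested at 20 µM; growth read once vehicle control cultures reached saturation at 30 °C; 1 = growth at the plate median or of vehicle wells; lower values mean less growth of the strain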
Settings: growth OD
[1] = S. cerevisiae deletion strains, locus YAL040C, strain CLN3, hits give low values
[2] = S. cerevisiae deletion strains, locus YCL061C, strain MRC1 (second series), hits give low values
[3] = S. cerevisiae deletion strains, locus YDR363W, strain ESC2, hits give low values
[4] = S. cerevisiae deletion strains, locus YER002W, strain NOP16, hits give low values
[5] = S. cerevisiae deletion strains, locus YGR229C, strain SMI1, hits give low values
[6] = S. cerevisiae deletion strains, locus YJR075W, strain HOC1, hits give low values
[7] = S. cerevisiae deletion strains, locus YMR307W, strain GAS1, hits give low values
[8] = S. cerevisiae deletion strains, locus YNL175C, strain NOP13, hits give low values
[9] = S. cerevisiae deletion strains, locus YNL197C, strain WHI3, hits give low values
[10] = S. cerevisiae deletion strains, locus YNL224C, strain SQS1, hits give low values
[11] = S. cerevisiae deletion strains, locus YOR083W, strain WHI5 (second series), hits give low values
[12] = S. cerevisiae deletion strains, locus YPL055C, strain LGE1, hits give low values
[13] = S. cerevisiae deletion strains, locus YAL013W, strain DEP1, hits give low values
[14] = S. cerevisiae deletion strains, locus YDR150W, strain NUM1, hits give low values
[15] = S. cerevisiae deletion strains, locus YGR078C, strain PAC10, hits give low values
[16] = S. cerevisiae deletion strains, locus YMR263W, strain SAP30, hits give low values
[17] = S. cerevisiae deletion strains, locus YNL128W, strain TEP1, hits give low values
[18] = S. cerevisiae deletion strains, locus YNL153C, strain GIM3, hits give low values
[19] = S. cerevisiae deletion strains, locus YDL101C, strain DUN1, hits give low values
[20] = S. cerevisiae deletion strains, locus YHR030C, strain SLT2, hits give low values

Measured: normalized growth

CN(C)c1ccc(/C=C2\C(=O)Nc3ccccc32)cc1
inactive: [1] 0.95 | [2] 0.993 | [3] 0.963 | [5] 0.93 | [6] 0.972 | [7] 0.984 | [9] 0.942 | [12] 0.972
active: [4] 0.877 | [8] 0.809 | [10] 0.891 | [11] 0.786

Cc1cc(C)c(/C=C2\C(=O)Nc3ccccc32)[nH]1
active: [7] 0.887 | [11] 0.847
inactive: [13] 0.967 | [1] 1.06 | [2] 0.994 | [14] 0.939 | [3] 0.987 | [4] 0.999 | [15] 0.991 | [5] 0.917 | [16] 0.99 | [17] 0.935 | [18] 0.872 | [8] 0.992 | [9] 0.934 | [10] 0.929

O=C1NC(=O)/C(=C/c2ccc(OS(=O)(=O)c3ccc(Cl)cc3)cc2)N1
inactive: [13] 1 | S. cerevisiae deletion strains, locus YBR229C, strain ROT2, hits give low values 1.03 | [19] 0.983 | S. cerevisiae deletion strains, locus YDL134C, strain PPH21, hits give low values 0.991 | [14] 0.957 | S. cerevisiae deletion strains, locus YEL061C, strain CIN8, hits give low values 1.01 | [15] 0.983 | [5] 1.01 | [20] 0.989 | S. cerevisiae deletion strains, locus YHR087W, strain rtc3, hits give low values 1.02 | S. cerevisiae deletion strains, locus YJL187C, strain SWE1, hits give low values 1.04 | S. cerevisiae deletion strains, locus YJR043C, strain POL32, hits give low values 0.982 | [6] 1.03 | S. cerevisiae deletion strains, locus YLR039C, strain RIC1, hits give low values 1.02 | S. cerevisiae deletion strains, locus YLR058C, strain SHM2 (second series), hits give low values 1.02 | S. cerevisiae deletion strains, locus YLR085C, strain ARP6, hits give low values 0.999 | S. cerevisiae deletion strains, locus YLR262C, strain YPT6, hits give low values 0.996 | S. cerevisiae deletion strains, locus YML094W, strain GIM5, hits give low values 1 | S. cerevisiae deletion strains, locus YMR219W, strain ESC1, hits give low values 1.01 | [16] 1 | [17] 0.978 | [18] 0.99 | S. cerevisiae deletion strains, locus YNL298W, strain CLA4 (second series), hits give low values 0.976 | S. cerevisiae deletion strains, locus YNL322C, strain KRE1, hits give low values 0.998 | S. cerevisiae deletion strains, locus YNR030W, strain Alg12, hits give low values 1 | [12] 1.06 | S. cerevisiae deletion strains, locus YPL241C, strain CIN2, hits give low values 1 | S. cerevisiae deletion strains, locus YPR135W, strain CTF4, hits give low values 0.978 | S. cerevisiae strains, strain wild type, hits give low values 0.964

O=C1Nc2ccccc2/C1=C/c1ccc(C(F)(F)F)cc1Cl
active: [20] 0.741 | S. cerevisiae deletion strains, locus YLR113W, strain HOG1, hits give low values 0.78 | S. cerevisiae deletion strains, locus YPL256C, strain CLN2, hits give low values 0.827
inactive: S. cerevisiae deletion strains, locus YAR019C, strain CDC15, hits give low values 0.978 | S. cerevisiae deletion strains, locus YBL105C, strain PKC1, hits give low values 0.965 | S. cerevisiae deletion strains, locus YBR135W, strain CKS1, hits give low values 0.966 | S. cerevisiae deletion strains, locus YBR136W, strain MEC1, hits give low values 0.982 | S. cerevisiae deletion strains, locus YBR160W, strain CDC28, hits give low values 0.979 | S. cerevisiae deletion strains, locus YDL017W, strain CDC7, hits give low values 0.972 | S. cerevisiae deletion strains, locus YDL028C, strain MPS1, hits give low values 0.977 | [19] 0.983 | S. cerevisiae deletion strains, locus YDL108W, strain KIN28, hits give low values 0.974 | S. cerevisiae deletion strains, locus YDL132W, strain cdc53, hits give low values 0.982 | S. cerevisiae deletion strains, locus YDL214C, strain PRR2, hits give low values 0.884 | S. cerevisiae deletion strains, locus YDR052C, strain DBF4, hits give low values 0.979 | S. cerevisiae deletion strains, locus YDR054C, strain cdc34, hits give low values 0.958 | S. cerevisiae deletion strains, locus YDR226W, strain ADK1, hits give low values 0.961 | S. cerevisiae deletion strains, locus YDR477W, strain SNF1, hits give low values 0.93 | S. cerevisiae deletion strains, locus YER123W, strain YCK3, hits give low values 0.939 | S. cerevisiae deletion strains, locus YER133W, strain GLC7, hits give low values 0.953 | S. cerevisiae deletion strains, locus YFL009W, strain cdc4, hits give low values 0.976 | S. cerevisiae deletion strains, locus YFL029C, strain CAK1, hits give low values 0.979 | S. cerevisiae deletion strains, locus YFR003C, strain YPI1, hits give low values 0.973 | S. cerevisiae deletion strains, locus YFR019W, strain FAB1, hits give low values 0.979 | S. cerevisiae deletion strains, locus YFR028C, strain CDC14, hits give low values 0.974 | S. cerevisiae deletion strains, locus YGR040W, strain KSS1, hits give low values 0.931 | S. cerevisiae deletion strains, locus YGR052W, strain FMP48, hits give low values 0.896 | S. cerevisiae deletion strains, locus YGR092W, strain DBF2, hits give low values 0.905 | S. cerevisiae deletion strains, locus YHR079C, strain IRE1, hits give low values 0.883 | S. cerevisiae deletion strains, locus YHR082C, strain KSP1, hits give low values 0.934 | S. cerevisiae deletion strains, locus YHR205W, strain SCH9, hits give low values 0.84 | S. cerevisiae deletion strains, locus YIL147C, strain SLN1, hits give low values 0.973 | S. cerevisiae deletion strains, locus YJL095W, strain BCK1, hits give low values 0.918 | S. cerevisiae deletion strains, locus YJL128C, strain PBS2, hits give low values 0.903 | S. cerevisiae deletion strains, locus YJL157C, strain FAR1, hits give low values 0.958 | S. cerevisiae deletion strains, locus YJR016C, strain ILV3, hits give low values 0.98 | S. cerevisiae deletion strains, locus YJR066W, strain TOR1 (second series), hits give low values 0.955 | S. cerevisiae deletion strains, locus YJR066W, strain TOR1, hits give low values 0.899 | S. cerevisiae deletion strains, locus YKL048C, strain ELM1, hits give low values 0.958 | S. cerevisiae deletion strains, locus YKL067W, strain YNK1, hits give low values 0.877 | S. cerevisiae deletion strains, locus YKL101W, strain HSL1, hits give low values 0.891 | S. cerevisiae deletion strains, locus YKL193C, strain SDS22, hits give low values 0.969 | S. cerevisiae deletion strains, locus YKL203C, strain TOR2, hits give low values 0.995 | S. cerevisiae deletion strains, locus YLR133W, strain CKI1, hits give low values 0.932 | S. cerevisiae deletion strains, locus YLR403W, strain SFP1, hits give low values 0.952 | S. cerevisiae deletion strains, locus YML070W, strain DAK1, hits give low values 0.936 | S. cerevisiae deletion strains, locus YMR001C, strain CDC5, hits give low values 0.968 | S. cerevisiae deletion strains, locus YMR205C, strain PFK2 (second series), hits give low values 0.931 | S. cerevisiae deletion strains, locus YMR277W, strain FCP1, hits give low values 0.963 | S. cerevisiae deletion strains, locus YNL006W, strain LST8, hits give low values 0.979 | S. cerevisiae deletion strains, locus YNL020C, strain ARK1, hits give low values 0.916 | S. cerevisiae deletion strains, locus YNL161W, strain CBK1, hits give low values 0.972 | S. cerevisiae deletion strains, locus YNL183C, strain NPR1, hits give low values 0.881 | S. cerevisiae deletion strains, locus YNL207W, strain RIO2, hits give low values 0.98 | S. cerevisiae deletion strains, locus YNL222W, strain SSU72, hits give low values 0.968 | S. cerevisiae deletion strains, locus YNL307C, strain MCK1 (second series), hits give low values 0.882 | S. cerevisiae deletion strains, locus YOL078W, strain AVO1, hits give low values 0.966 | S. cerevisiae deletion strains, locus YOL136C, strain PFK27, hits give low values 0.93 | S. cerevisiae deletion strains, locus YOR061W, strain CKA2, hits give low values 0.929 | S. cerevisiae deletion strains, locus YOR119C, strain RIO1, hits give low values 0.926 | S. cerevisiae deletion strains, locus YOR231W, strain MKK1, hits give low values 0.914 | S. cerevisiae deletion strains, locus YOR329C, strain SCD5, hits give low values 0.972 | S. cerevisiae deletion strains, locus YPL031C, strain PHO85, hits give low values 0.932 | S. cerevisiae deletion strains, locus YPL153C, strain RAD53, hits give low values 0.934 | S. cerevisiae deletion strains, locus YPL204W, strain HRR25, hits give low values 0.916 | S. cerevisiae deletion strains, locus YPL209C, strain IPL1, hits give low values 0.974 | S. cerevisiae deletion strains, locus YPR025C, strain CCL1, hits give low values 0.97 | S. cerevisiae deletion strains, locus YPR106W, strain ISR1, hits give low values 0.958 | S. cerevisiae deletion strains, locus YPR111W, strain DBF20, hits give low values 0.936 | S. cerevisiae deletion strains, strain NNK1, hits give low values 0.97 | S. cerevisiae deletion strains, strain TSCII, hits give low values 0.963
